About 3,200 (25%) of roughly 13,000 compounds showed an effect of 50% or more. This is one part of the list.
Test system: P. falciparum stage V gametocytes
Design: BacTiter-Glo ATP luminescence viability of purified stage V gametocytes in 384-well plates, per cent inhibition versus DMSO
Conditions: 48 h, 5 µM; inhibitor

SMILES | % Inhibition
Oc1ccc2c(CNCCc3ccccc3)c(O)ccc2c1CNCCc1ccccc1 [TCMDC-137582] | -11.34%
O=C(N[C@@H](CC1CCCCC1)C(=O)NCCN1CCCCC1)c1ccc(O)c(-c2ccc(Cl)c(Cl)c2)c1 [TCMDC-140862] | 10.77%
CS(=O)(=O)Cc1ccc(Nc2nccc(-c3c(-c4cccc(NC(=O)C5CCCCC5)c4)nn4ncccc34)n2)cc1 [TCMDC-135812] | -14.86%
C[C@H](NC(=O)c1c(CN2CCC(NC(=O)CC(C)(C)C)CC2)c(-c2cccs2)nc2ccccc12)C1CCCCC1 [TCMDC-141792] | 25.58%
COc1cc(CS(C)(=O)=O)ccc1Nc1nccc(-c2c(-c3cccc(NC(=O)c4c(F)cccc4F)c3)nn3ccccc23)n1 [TCMDC-135792] | -6.854%
CCCCCn1c(Sc2ccc(C#N)c([N+](=O)[O-])c2)nnc1-c1ccc(Cl)cc1 [TCMDC-135598] | 19.94%
O=C(CCCCCc1ccccc1)NC1CCC(CN2CCC(c3c[nH]c4ccccc34)CC2)CC1 (stereo not drawn) [TCMDC-139952] | 95.36%
CC(CN(C)C)C(=O)Nc1ccc(-c2ccc(-c3nc4ccccc4[nH]3)cc2)cc1 (centres unmarked) [TCMDC-137108] | 88.79%
CCc1sc(-c2cc(Cl)ccc2OC)nc1C(=O)NCCN1CCCCC1 [TCMDC-133716] | 70.94%
CCN(CC)CCN(Cc1ccc(-c2ccc(C(F)(F)F)cc2)nc1)C(=O)Cn1cc(Cc2cnn(C)c2)c(=O)n2nc(-c3ccccc3)cc12 [TCMDC-140691] | 119%
O=C(Nc1ccc(Cl)cc1)c1ccc(CN2CCCN(Cc3ccsc3)CC2)cc1 [TCMDC-136415] | 6.883%
COc1cc2nc(NCC3CCN(C(=O)c4ccc(-c5ccc(C(=O)N(C)C)cc5C)cc4)CC3)nc(N)c2cc1OC [TCMDC-138182] | -26.73%
COc1cccc2cc(C(=O)N[C@@H](CC(C)C)C(=O)N[C@H](C=NNC(=O)OC(C)(C)C)CC(C)C)oc12 [TCMDC-136062] | 12.96%
O=C(Nc1nc(-c2ccccn2)cs1)c1ccc(Br)s1 [TCMDC-123868] | 65.77%
CCCNC(=O)C1CCN(C(c2ccccc2)c2ccc(Cl)c(Cl)c2)CC1 (centres unmarked) [TCMDC-135517] | -34.35%
CC(C)(C)OC(=O)NCc1ccc(Nc2nnc(-c3cccc(C(=O)NCc4cc(C(F)(F)F)cc(C(F)(F)F)c4)c3)o2)cc1 [TCMDC-135229] | 97.34%
COC(=O)c1cccc(CNCc2ccc(-c3ccc(-c4nc5cccc(C)c5[nH]4)s3)cc2)c1.O=C(O)C(F)(F)F [TCMDC-132950] | 57.35%
CN1CCN(CCCCCCNc2c3ccccc3nc3ccccc23)CC1 [TCMDC-137542] | 98.34%
COc1cc(C2CCCCC2)c(OC)cc1CC1c2cc(O)c(Cl)cc2CCN1C (centres unmarked) [TCMDC-137539] | -5.034%
Clc1ccc2c(NCc3ccc4c(c3)OCO4)ccnc2c1 [TCMDC-125106] | -11.41%
CNCCNCc1ccc(-c2ccc(-c3nc4c(C)cccc4[nH]3)cc2)cc1 [TCMDC-132837] | 80.14%
c1ccc2[nH]c(-c3ccc(-c4ccc(CN5CCN(c6ccncc6)CC5)cc4)s3)nc2c1 [TCMDC-136770] | -27.84%

SMILES | % Inhibition
Cc1ccc(C(C(=O)Nc2ccc(N3CCNCC3)c(Cl)c2)c2ccccc2)cc1 (centres unmarked) [TCMDC-134292] | 32.74%
CC(C)COc1ccc(Cl)cc1Cc1nc(-c2nc3ccc(CN4CCCCC4)cc3[nH]2)co1 [TCMDC-136811] | -22.76%
NC1=NC(c2ccccc2)(c2ccccc2)C(=O)N1CC1CCC1 [TCMDC-136775] | 2.608%
Cc1[nH]c(C)c(-c2ccc(Oc3ccccc3)cc2)c(=O)c1Br [TCMDC-137410] | 67.24%
Cc1ccc(Cn2ncc(N3CCNCC3)c(Cl)c2=O)cc1NC(=O)Nc1ccc(-c2ccccc2)cc1 [TCMDC-141921] | 40.54%
O=C(c1cc(C(F)(F)F)cc(C(F)(F)F)c1)N1CCC(CCN2CCC3(CC2)C(=O)NCN3c2ccccc2)CC1Cc1ccc(Cl)c(Cl)c1 (centres unmarked) [TCMDC-141945] | -34.22%
COc1ccc2nccc(N3CCN(CCNCc4ccc5c(n4)NC(=O)CS5)CC3)c2c1.Cl [TCMDC-141962] | 5.259%
CCCCN(CCCC)C(=N)c1cccc2c1CCCC2 [TCMDC-131553] | 17.3%
CCCCOc1cc(OC)c2ccccc2c1CCNCCCCNCCc1c(OCCCC)cc(OC)c2ccccc12 [TCMDC-137845] | 110.3%
Cc1cc(N2CCCC2)nc(Nc2ccc(NC(=O)c3ccc(Br)o3)cc2)n1 [TCMDC-124708] | -0.4475%
COc1cc(CNCCCCCCNCc2cc(OC)cc3ccccc23)c2ccccc2c1 [TCMDC-137823] | 16.43%
O=C(/C=C/c1ccc(Cl)c(Cl)c1)NCCCCCN1CCC(NC(=O)Nc2ccc(C(F)(F)F)cc2)C1 (centres unmarked) [TCMDC-139527] | -24.61%
OC1(c2ccc(Cl)c(C(F)(F)F)c2)CCN(CCOC2c3ccccc3CSc3ccc(Cl)cc32)CC1 (stereo not drawn) [TCMDC-124001] | 11.98%
CC[C@H]1CN(Cc2cccc(O)c2)CC[C@H]1CCCc1ccnc2ccc(O)cc12 [TCMDC-140337] | 3.253%
N#Cc1ccc(N(CCOC(=O)c2ccccc2)Cc2ccccc2C(F)(F)F)cc1C(F)(F)F [TCMDC-135738] | -18.34%
Brc1ccc(Nc2nc(NCC3CCCO3)c3ccccc3n2)cc1 (centres unmarked) [TCMDC-124563] | 15.52%
O=C(COc1ccccc1Cc1ccccc1)Nc1cc(Cl)ccc1-n1cncn1 [TCMDC-125098] | -48.08%
Cc1cccn2c(=O)c3cc(C(=O)NCCN4CCOCC4)c(=N)n(CCc4ccccc4)c3nc12 [TCMDC-124570] | 5.032%
CC(=O)Nc1ccc(CN2CCC(N(C)c3cc(NC(=O)c4cccc(F)c4)ccn3)CC2)cc1 [TCMDC-134981] | -20.16%
C(=Cc1ccccc1)C=NNc1ccnc2ccccc12 [TCMDC-142061] | -65.55%
O=C(NC1CCN(Cc2ccc3c(c2)OCCO3)CC1)c1ccc(-c2cccc(C(F)(F)F)c2)s1 [TCMDC-134337] | 32.78%
CO/C(=C/C=C/c1cc2cc(Cl)c(Cl)cc2[nH]1)C(=O)NC1CC(C)(C)N(C)C(C)(C)C1 [TCMDC-139097] | 81.55%

SMILES | % Inhibition
O=C(/C=C/c1ccc(Cl)c(Cl)c1)NCCCCCN1CCCC(CNS(=O)(=O)c2cccc(C(F)(F)F)c2)C1 (stereo not drawn) [TCMDC-139597] | 100.9%
CC1CN(c2cccc3c2nc(-c2cncc(C#N)c2)n3CCNCc2ccccc2)CC(C)O1 (centres unmarked) [TCMDC-133411] | 66.36%
COc1ccc(CCNCc2cc3c(C(C)(C)C)nn(-c4ccc(Cl)cc4)c3[nH]c2=O)cc1OC [TCMDC-125351] | 40.9%
O=c1cc(NCCCNC2CCOc3c(Cl)cccc32)[nH]c2ccccc12 (centres unmarked) [TCMDC-139551] | -16.88%
CCOC(=O)c1ccc(OCCCCCCOc2ccc(Br)cc2)cc1 [TCMDC-131409] | 4.056%
CCN(CCNC(=O)Cn1c(C)cc2cc([N+](=O)[O-])ccc21)c1cccc(C)c1 [TCMDC-140764] | 1.649%
Cc1nn(CC(C)C)c2sc(C(=O)N3CCN(S(=O)(=O)c4ccc(C#N)cc4)CC3)cc12 [TCMDC-125045] | 90.92%
CN1CCC(NCc2cccc(-c3cccc(-c4nc5ccc(C(F)(F)F)cc5[nH]4)c3)c2)CC1 [TCMDC-132735] | 38.83%
Cc1[nH]c2ccccc2c1C1=CCN(CCCCCC23CCCc4cccc(c42)NC3=O)CC1 (centres unmarked) [TCMDC-140463] | -65.61%
O=C(Nc1cc(Cl)cc(Cl)c1)c1cc(Cl)c(=O)n(Cc2ccc(Cl)cc2)c1 [TCMDC-123810] | 18.7%
Cc1cc(O)c(CNC2CCCCC2)cc1C [TCMDC-137589] | -0.1252%
O=C(Nc1ccc(OC(F)(F)F)cc1)NC1CCN(c2ccnc3ccccc23)CC1 [TCMDC-133585] | -8.485%
Clc1ccc(CNc2nc(NCCc3cnc[nH]3)nc(Nc3ccc4c(c3)OCO4)n2)cc1 [TCMDC-139740] | 19.01%
Cc1cc(N)nc2ccc(CNCCc3ccccc3Br)cc12 [TCMDC-138092] | 32.49%
COc1ccc(-c2ccc(NC(=O)c3ccc(C#N)cc3)cc2)cc1CN(C)CCN(C)C [TCMDC-132520] | 27.11%
O=C(NCC1CCN(CCN2CCC(c3cn(CCO)c4ccccc34)CC2)CC1)c1ccc(-c2ccc(C(F)(F)F)cc2)cc1 [TCMDC-138856] | 114.3%
Cc1cc(N2CC=CCC2)nc(/N=C(\N)Nc2ccc(Cl)cc2)n1 [TCMDC-131240] | 30.94%
CC(C)(C)Nc1nc(Nc2cccc([N+](=O)[O-])c2)nc(-n2ccnc2)n1 [TCMDC-123695] | -24.43%
CN(C)Cc1ccc(O)c(-c2ccc(C(C)(C)C)cc2)n1 [TCMDC-124147] | 10.19%
CCC1(CC)C(=O)N=C(N2CCCCC2)N(C)C1=O [TCMDC-124231] | 77.81%
FC(F)(F)c1ccc2c(C=Cc3ccncc3)c[nH]c2c1 [TCMDC-137257] | 12.06%

Source: article PMC4552634, “A New Set of Chemical Starting Points with Plasmodium falciparum Transmission-Blocking Potential for Antimalarial Drug Discovery” (PLoS ONE, 2015)
